# Laboratory results from PubChem BioAssay (Tox21).
# Results filed as inconclusive are left out. Entries that show only a call come without a potency. Activity calls are given as the source filed them. The call rests on the fitted dose curve; in most records, active means well fitted cell-killing curve with a large enough effect in the repeat runs; inconclusive means weak or mixed curves, or effect the other way; inactive means flat fitted curve, though single readings scatter.
# Experiment: qHTS assay to identify small molecule antagonists of the estrogen receptor alpha (ER-alpha) signaling pathway using the BG1 cell line in the presence of 0.1 nM 17-beta-estradiol - cell viability counter screen (AID 1259241); further: nearly all actives have a fitted effect of over 40% in size
# Settings: VM7Luc4E2 (BG1) viability, CellTiter-Fluor protease, 22 h, 0.1 nM estradiol agonist added; series mostly up to 92.4 µM
# Excerpt: National Center for Advancing Translational Sciences [NCATS]
# NIH Chemical Genomics Center [NCGC]
# U.S. Environmental Protection Agency [EPA]
# National Institutes of Environmental Health Sciences [NIEHS]
# National Toxicology Program [NTP]
# U.S. Food and Drug Administration [FDA]
# Estrogen receptor (ER), a member of the nuclear hormone receptor plays an important role in development, metabolic homeostasis and reproduction. Two subtypes of ER, ER-alpha and ER-beta, have similar expression patterns with some uniqueness in both types. Endocrine disrupting chemicals (EDCs) and their interactions with steroid hormone receptors like ER causes disruption of normal endocrine function. Therefore, it is important to understand the effect of environmental chemicals in ER signaling pathway. For identifying ER antagonists, VM7Luc4E2 cell line was used to screen against Tox21 compound libraries.
# VM7Luc4E2 cell line (provided by Denison MS, University of California) endogenously express full-length ER-alpha and is stably transfected with a plasmid containing four estrogen responsive elements (ERE) upstream of a luciferase reporter gene. The current screening for identification of ER-alpha inhibitors against Tox21 compound libraries used lower concentration (0.1 nM) of 17beta-Estradiol as a stimulator. The cytotoxicity of the Tox21 compound libraries against VM7Luc4E2 cell line was tested by measuring live-cell protease activity using CellTiter-Fluor assay in the same wells.
# Tox21 Assay Protocol Summary:
# VM7Luc4E2 cells were cultured in phenol red free assay medium containing 10% charcoal stripped FBS for 5 days prior to the assay. The cells were dispensed at 4,000 cells/well in 4 uL of assay medium into white wall/solid-bottom 1536-well plates (Corning Life Sciences, Corning, NY) using a Multidrop Combi (ThermoFisher Scientific, Waltham, MA) dispenser. After the assay plates were incubated at 37C and 5% CO2 for 24 hr, 23 nL of compounds dissolved in DMSO, positive controls or DMSO only was transferred to the assay plates by a Pintool station (Kalypsys, San Diego, CA). The transfer of compounds was followed by the addition of 1 uL of 0.1 nM (final concentration) agonist (17beta-Estradiol)/assay medium using a Flying Reagent Dispenser (FRD, Aurora Discovery, San Diego, CA). The plates were incubated at 37C and 5% CO2 for 22 hr. For cytotoxicity assay, 1 uL of CellTiter-Fluor reagent (Promega Corporation, Madison, WI) was added to each well using the FRD and after 30 min incubation at 37C and 5% CO2, The fluorescence intensity was measured using ViewLux plate reader (PerkinElmer, Shelton, CT).
row,Compound,Potency
1,CCCCN(CCCC)SN(C)C(=O)Oc1cccc2c1OC(C)(C)C2,inactive
2,COCCl,inactive
3,CN(N=O)c1ccccc1,inactive
4,O=[N+]([O-])c1ccc(Oc2ccc(Cl)cc2Cl)cc1,inactive
5,Cn1cc(-c2ccccc2)c(=O)c(-c2cccc(C(F)(F)F)c2)c1,inactive
6,CC(C)(Cl)Cl,inactive
7,Cc1ccccc1O,inactive
8,O=c1[nH]c2ccccc2c(=O)o1,inactive
9,ClCCBr,inactive
10,CC(C)C#N,inactive
11,O=[N+]([O-])c1ccc([As](=O)(O)O)cc1,inactive
12,CCOP(=S)(OCC)SCCSCC,inactive
13,C#CC(C)(C)NC(=O)c1cc(Cl)cc(Cl)c1,inactive
14,BrCCBr,inactive
15,C=CC(N)=O,inactive
16,CC1OC(C)OC(C)O1 (stereo not given),inactive
17,CN1C(=O)CN=C(c2ccccc2)c2cc(Cl)ccc21,inactive
18,C=C(C)CCl,inactive
19,C#CCN(C)[C@H](C)Cc1ccccc1,inactive
20,CON(C)C(=O)Nc1ccc(Cl)c(Cl)c1,inactive

row,Compound,Potency
1,CN(C)N=O,inactive
2,O=C1CCCN1,inactive
3,Clc1ccc(Cl)cc1,inactive
4,CNC(=O)Oc1ccccc1OC(C)C,inactive
5,O=c1ccc(=O)[nH][nH]1,inactive
6,CC(C)NC(=O)N1CC(=O)N(c2cc(Cl)cc(Cl)c2)C1=O,inactive
7,Nc1ccc(Br)cc1,inactive
8,Nc1ccccc1C(=O)O,inactive
9,CN(C)CCO,inactive
10,CCC(C)(CC)c1cc(NC(=O)c2c(OC)cccc2OC)on1,inactive
11,O=C(NC(=O)c1c(F)cccc1F)Nc1cc(Cl)c(OC(F)(F)C(F)C(F)(F)F)cc1Cl (stereo not given),inactive
12,CC(C#N)CCC#N (stereo not given),inactive
13,C1CC2OC2CC1C1CO1 (stereo not given),inactive
14,CCOP(OCC)OCC,inactive
15,CCC12COCN1COC2,inactive
16,Cc1ccc([N+](=O)[O-])cc1C,inactive
17,CC(C)C1(C)N=C(c2nc3ccccc3cc2C(=O)O)NC1=O (stereo not given),inactive
18,CCCCN(CC)C(=O)SCCC,inactive
19,CCNc1nc(NC(C)C)nc(SC)n1,inactive
20,COC(=O)NS(=O)(=O)c1ccc(N)cc1,inactive
